We go through 17 molecules from PubChem BioAssay (Tox21).

Records with an inconclusive call do not appear. The source holds several records for some structures; these can differ, active in one and inactive in another. The source made the active and inactive calls. Calls come from the whole dose curve.
% is set by controls: 0 for no effect and ±100 for the full control effect; potency is the fitted concentration of half-maximal effect.

For the test, the target named is Acetylcholinesterase (Homo sapiens) (UniProt P22303). In words: Acetylcholinesterase (AChE) small molecule antagonists: fluorescence cell-based qHTS assay (AID 1347398). Note: nearly all actives have a fitted effect of over 50% in size. As to conditions: SH-SY5Y cells; Potency: AChE activity; outcome: AChE activity; series mostly up to 115 µM; activity change, negative = inhibition: at the top concentration. A digest of the protocol: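 Fluorimetric cell-based assay: intact SH-SY5Y cells, 30 min compound preincubation at 37 C, acetylthiocholine substrate with thiol probe Thiolite Green, 40 min RT development, fluorescence 490/520 nm.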
Acetylcholinesterase (Homo sapiens), sequence (P22303 whole entry, looked up): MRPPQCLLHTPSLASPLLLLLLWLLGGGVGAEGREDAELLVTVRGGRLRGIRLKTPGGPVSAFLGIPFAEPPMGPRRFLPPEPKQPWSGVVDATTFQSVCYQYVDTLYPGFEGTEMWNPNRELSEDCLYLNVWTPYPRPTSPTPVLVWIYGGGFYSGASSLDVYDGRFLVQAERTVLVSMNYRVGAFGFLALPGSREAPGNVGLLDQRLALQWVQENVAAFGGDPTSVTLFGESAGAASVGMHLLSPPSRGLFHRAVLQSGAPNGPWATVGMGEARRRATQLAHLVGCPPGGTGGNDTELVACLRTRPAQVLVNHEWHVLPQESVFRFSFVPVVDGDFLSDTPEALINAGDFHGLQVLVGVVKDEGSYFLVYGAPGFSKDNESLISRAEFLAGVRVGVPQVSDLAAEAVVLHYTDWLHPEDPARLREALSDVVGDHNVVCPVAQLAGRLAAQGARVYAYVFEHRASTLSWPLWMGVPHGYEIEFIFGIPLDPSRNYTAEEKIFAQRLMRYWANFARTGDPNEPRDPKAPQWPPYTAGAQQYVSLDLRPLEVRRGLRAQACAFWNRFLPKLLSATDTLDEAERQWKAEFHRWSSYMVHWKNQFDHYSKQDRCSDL
Turning to `CC(C)(C)c1cc(Cc2cc(C(C)(C)C)c(O)c(C(C)(C)C)c2)cc(C(C)(C)C)c1O`, the Potency entry is “inactive”.
Same read-out and setting: in the case of `CN(C)C(=O)Nc1ccc(Cl)c(Cl)c1` it was “inactive”.
On to `O=[N+]([O-])c1ccc2c(c1)Cc1ccccc1-2`, for which the Potency is 39.9 µM (active) and inactive.
The same measure, in the same setting: in the case of `COC(=O)C1=C(C)NC(C)=C(C(=O)OCC(C)C)C1c1ccccc1[N+](=O)[O-]` (configuration not stated) it was “inactive”.
For `C[C@H](CCC(=O)O)[C@H]1CC[C@H]2[C@@H]3CC[C@@H]4C[C@H](O)CC[C@]4(C)[C@H]3C[C@H](O)[C@]12C`, the “activity change, negative = inhibition” value was 3.83% (inactive).
`Cc1c(C(=O)O)c(O)cc2c1C(=O)c1c(O)c([C@@H]3O[C@H](CO)[C@@H](O)[C@H](O)[C@H]3O)c(O)c(O)c1C2=O`: the Potency entry is “inactive”.
Consider `CC(C)CC(=O)O`, for which the “activity change, negative = inhibition” value is 0.0851% (inactive).
For the molecule `CCCCCCc1ccc(-c2ccc(C#N)cc2)cc1`, the “activity change, negative = inhibition” value is -1.44% (inactive).
In the case of `O=C(Nc1ccc([N+](=O)[O-])cc1Cl)c1cc(Cl)ccc1O`, the Potency entry was “inactive”.
On to `C/C=C(\C)C(=O)OCCc1ccccc1`, for which the “activity change, negative = inhibition” value was -0.21% (inactive).
Regarding `O=C1c2ccccc2C(=O)c2c1ccc(O)c2O`, the “activity change, negative = inhibition” value was -4.18% [at 53.7 µM] (inactive).
Turning to `CCOC(=O)[C@H](O)[C@@H](O)C(=O)OCC`, the “activity change, negative = inhibition” value was 7.4% (inactive).
Consider `O=C1c2c(O)ccc(Nc3ccc(CCO)cc3)c2C(=O)c2c([N+](=O)[O-])ccc(O)c21`, for which the Potency is 11.2 µM (active).
As to `NNC(=O)c1cccc(C(=O)NN)c1`, the “activity change, negative = inhibition” value is 0.868% (inactive).
Turning to `O=C(c1ccccc1)c1ccc2n1CCC2C(=O)O` (configuration not stated), the “activity change, negative = inhibition” value is 4.34% [at 53.7 µM] (inactive).
On the same count and under the same terms, the same measure for `CCC(C(=O)NC(N)=O)c1ccccc1` (configuration not stated): 0.407% (inactive).
Regarding `CN(Cc1cnc2nc(N)nc(N)c2n1)c1ccc(C(=O)N[C@@H](CCC(=O)O)C(=O)O)cc1`, the Potency entry was “inactive”.
